Source: ChEMBL document CHEMBL3988442, “University of Dundee, Small-Polar-MMV Screening Library” (2021)
Among all 48,000 compounds or so, about 13,000 (27%) showed an effect of 50% or more. This is one part of the list.

test system: Wolbachia pipientis; assay: Anti-Wolbachia Cell-Based Screen; type: functional; design: scale not given: in the data most compounds retested in dose-response had high values; conditions: 5 µM

| Structure (SMILES) | Percent Effect |
| --- | --- |
| N#CCSCCCN1CCC(C(=O)N2CCCCCC2)CC1 | 2.389% |
| C1CCC(N2CCCN(c3nc(C4CC4)no3)CC2)C1 | 19.76% |
| Cc1cc(CN2C[C@H](N3CCOCC3)[C@@H]3OCCC[C@@H]32)oc1C.O=C(O)C(F)(F)F.O=C(O)C(F)(F)F | -6.636% |
| Cc1cnn(CC2CCCN2Cc2nnc(C(C)C)o2)c1 (stereo unspecified) | 94.36% |
| Cc1cccc(C(=O)N2C[C@H]3CC[C@@H]2CN(S(=O)(=O)N(C)C)C3)n1 | -20.97% |
| CO[C@H]1CN(C(=O)c2ccc3oc(C)cc3c2)C[C@@]12CCCO2 | 96.35% |
| Cc1ccc(-c2cn3c(n2)CO[C@@H](CNCc2nccs2)C3)cc1 | -9.469% |
| CCn1cc2c(n1)C(COCC1CC1)CN(C(=O)c1cnoc1C)C2 (stereo unspecified) | -6.391% |
| Cc1csc(C2CCCCN2C(=O)CCCn2cncn2)n1 (stereo unspecified) | -9.865% |
| COc1cccc(Cl)c1C(C(=O)O)N1CCC(O)(c2cccnc2)CC1 (stereo unspecified) | 0.4267% |
| CCc1cc(N[C@H](C(N)=O)[C@@H](C)CC)n2nccc2n1 | -8.924% |
| COCc1nc(C(=O)NS(=O)(=O)c2ccc(OC)c(C)c2)cs1 | -15.7% |
| CC(=O)Nc1nc(-c2ccccc2)c[nH]1 | -21.73% |
| Cc1ncc(C)c(N2CCCC(CO)(Cc3cccc(Cl)c3)C2)n1 (stereo unspecified) | -4.145% |
| COC(C(=O)N1CCN(c2cccc(Cl)c2)C(=O)C1)c1ccccc1 (stereo unspecified) | -8.872% |
| COCC(=O)Nc1ccc2c(c1)C1(CCOCC1)CN2CCF.O=C(O)C(F)(F)F | 107% |
| CCCc1noc(C(C)N2CCN(CCn3ccccc3=O)CC2)n1 (stereo unspecified) | -12.82% |
| O=c1oc(-c2ccc(F)cc2)nn1CN1CCSCC1 | 92.99% |
| CCc1csc(C2CCCN(C(=O)c3ccc4c(c3)OCO4)C2)n1 (stereo unspecified) | -10.1% |
| CCc1noc(CSc2n[nH]c(-c3ccccn3)n2)n1 | -7.886% |
| O=C(CNc1cccc(CC(F)(F)F)c1)NCc1ccco1 | 5.703% |
| CC(C)c1ccc(CCC(=O)N(C)C2CCN(C)C2=O)cc1 (stereo unspecified) | -1.182% |

| Structure (SMILES) | Percent Effect |
| --- | --- |
| COc1ccccc1Oc1ncccc1CNC(=O)[C@@H](C)NC(C)=O | -4.174% |
| COc1cc(-c2n[nH]c(CCN)n2)cc(OC)c1OC | 136.2% |
| COc1cccc(CN2C[C@@H]3COC[C@]3(CNC(=O)C3CC3)C2)c1.O=C(O)C(F)(F)F | 100.6% |
| CCS(=O)(=O)N1C[C@@H](c2nnc(C)o2)C[C@H]2OCC[C@H]21 | 1.952% |
| CNC(=O)CN(C)Cc1ccc(F)cc1Cl | -1.762% |
| Cc1nc2n(n1)CC(NCc1nc3ccccc3o1)CC2 (stereo unspecified) | 12.54% |
| O=S(=O)(Cc1nc(C2CC2)no1)c1ccccc1F | -2.004% |
| CC(Cc1ccc(C(F)(F)F)cc1)C(=O)N1CCCS1(=O)=O (stereo unspecified) | -11.51% |
| CCC(CC)c1cc(C(=O)N2CCN(C(C)C(N)=O)CC2)on1 (stereo unspecified) | -12.57% |
| COc1cccc(OCCCc2cc(C#N)ccn2)c1 | -11.05% |
| CCOCCCNC(=O)c1cc(C)nc(N2CCCC2)n1 | 24.14% |
| Cc1cc(NC(=O)N2CCOCC2)nn1-c1cccc(Cl)c1 | 1.002% |
| Cc1cn(-c2ccccc2)nc1NS(=O)(=O)c1cc(C(=O)O)cs1 | 3.492% |
| O=C1CC2(CCN(C(=O)c3ccccc3)C2)Nc2ccccc2N1 (stereo unspecified) | 106.1% |
| CSCc1cc(F)ccc1CNCc1cccc(O)c1 | 105.8% |
| Cc1cc(C(F)(F)F)nn1CCCNC(=O)C1CCCO1 (stereo unspecified) | 89.22% |
| Cn1cnnc1C1CCN(C(=O)Cc2ccc3c(c2)OCCO3)CC1 | 14.42% |
| COc1cccc(N2CCN(C(=O)CO)CC2=O)c1 | 5.099% |
| CN1N=C(C(=O)N(Cc2ccco2)C2CCCC2)CCC1=O | 120.9% |
| COc1ncccc1CN1CCn2c(C(=O)N3CCCC3)cnc2C1.O=C(O)C(F)(F)F.O=C(O)C(F)(F)F | -2.628% |
| O=S(=O)(NCCNc1ccc(-n2cccn2)nn1)c1ccccc1 | -3.314% |
| CN(Cc1nccn1CC(F)(F)F)C(=O)c1cccc(N(C)C)c1 | 107.5% |

| Structure (SMILES) | Percent Effect |
| --- | --- |
| Cc1ccc(CN2CCc3ncnc(-c4ccc(F)cc4)c3CC2)o1.O=C(O)C(F)(F)F | -0.3748% |
| CNC(=O)C1CCCCN1C(=O)c1csc(-c2ccc(C)o2)n1 (stereo unspecified) | -2.315% |
| CC(C)N1CCOCC2(CN(Cc3ccco3)CCO2)C1 (stereo unspecified) | -3.394% |
| CC(C)(C)c1cnc(CN2C(=O)CC3(CCSC3)C2=O)o1 (stereo unspecified) | -9.013% |
| O=C1CCOCCN1Cc1ccc(C(F)(F)F)c(F)c1 | -2.892% |
| CS(=O)(=O)NC1CCN(C(=O)NCC2CCCO2)CC1 (stereo unspecified) | -8.8% |
| O=C(NCCN1CCOCC1)c1ccc(-c2ccc(F)cc2)nc1O | -1.382% |
| CC(c1cccc(F)c1)N1CCN(Cc2nccn2C)CC1 (stereo unspecified) | 119.5% |
| O=C(Nc1cccc(N2CCN(CC3CC3)CC2)c1)C1CCCO1 (stereo unspecified) | -16.14% |
| Cc1cccc2c(CCNS(=O)(=O)C3CCOC3)c[nH]c12 (stereo unspecified) | 14.98% |
| COc1cccc(CCN2C[C@H]3CCNCC[C@H]3S2(=O)=O)c1.O=C(O)C(F)(F)F | 12.24% |
| Cc1ccc(N(C)CC(O)COCc2ccccc2)c(C)c1 (stereo unspecified) | -35.03% |
| Cc1nc(CN2CCCC(CCc3ccccc3C(F)(F)F)C2)co1 (stereo unspecified) | 3.253% |
| CN1CCC(N(Cc2ccccc2)C(=O)c2ccn3cncc3c2)CC1 | -5.801% |
| Cc1occc1C(=O)N1CCO[C@H]2[C@H](OCc3ccccn3)CC[C@@H]21.O=C(O)C(F)(F)F | -3.941% |
| O=C1CN(c2ccc(CNC(=O)NCC3CCOC3)cc2)CCN1 (stereo unspecified) | 100.4% |
| CN1CCC(N(C)C(=O)c2cnn(-c3ccccc3Br)c2N)CC1 | 112.2% |
| COc1ccc(CN2CCC3(CC2)CN(c2ccccn2)CCO3)cc1.O=C(O)C(F)(F)F.O=C(O)C(F)(F)F | -0.9926% |
| CC(=O)Nc1nc(C(=O)NCCOc2cccc(F)c2)cs1 | 5.348% |
| CSc1nccn1-c1cccc(C(=O)NCCN2CCS(=O)(=O)CC2)c1 | 100.7% |
| Cn1cc(CNC[C@H]2Cn3ccnc3CO2)c2ccccc21 | -9.127% |
| CC(C)NC(=O)CC1COC2(CCN(Cc3ccco3)CC2)C1 (stereo unspecified) | 109.8% |
